SW480 rerep = inducers of DNA re-replication in SW480 colon cancer cells | SW480 DNA re-replication, Hoechst DNA content imaging, 48 h | Potency, µM (titrated, usually from 46.1 µM), most hits filed as activators | 340,000 compounds, 1.8% hits; note: nearly all actives have a fitted effect of over 55% in size
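Quantitative HTS format with DMSO vehicle controls; 48 hr drug incubation at 37 C, then 40 min Hoechst staining and scanning imager measurement at 405 nm excitation.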
KB-3-1 tox = kills parental KB-3-1 adenocarcinoma cells; KB-3-1 viability, CellTiter-Glo ATP luminescence, 72 h; 400,000 compounds, 1.4% hits; AID 1347075; Potency, µM (titrated, usually from 46.1 µM), hits mostly cytotoxic; note: nearly all actives have a fitted effect of over 60% in size
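Using CellTiter-Glo luminescence, growth of non-resistant KB-3-1 adenocarcinoma cells is assessed 72 h after pin-tool compound addition at 37 °C. Normalized responses across the concentration series yield fitted curves.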
MCF10A rereplic = DNA re-replication induction in MCF 10a cells; MCF 10A DNA re-replication, Hoechst nuclear intensity, 48 h; Potency, µM (doses to about 46.1 µM), usual class: activators; 350,000 compounds, 2.9% hits; note: nearly all actives have a fitted effect of over 50% in size
HT1080 IDH1KD tx = toxicity to HT-1080 IDH1 knockdown cells (counter line) | Potency, µM (titrated, usually from 46.1 µM), most hits filed as cytotoxic | AID 686971 | 360,000 compounds, 2% hits | HT-1080 IDH1 knockdown viability, ATP luminescence, 48 h
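HT-1080-IDH1KD cells (IDH1 knocked down), 750/well in RPMI with 5% FBS, treated with compound 48 h at 37 degrees C. Viability by CellTiter-Glo luminescence, normalised to DMSO and no-cell wells; concentration-response curves classed.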
HT1080NT lethal = kills 2HG-producing HT-1080-NT fibrosarcoma cells. AID 686970. HT-1080-NT fibrosarcoma viability, CellTiter-Glo ATP luminescence, 48 h. Potency, µM (doses to about 46.1 µM), hits mostly cytotoxic. 360,000 compounds, 1.6% hits;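 note: NT is the 2HG producing partner of a matched IDH1 knockdown line; nearly all actives have a fitted effect of over 55% in size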
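Toxicity toward the 2HG-producing NT line was scored as %Activity, normalised to DMSO and no-cell wells, from CellTiter-Glo luminescence after 48 hours' treatment.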
KB-V1 cytotox = KB-V1 MDR subline cytotoxicity; 400,000 compounds, 3.4% hits; Potency, µM (doses to about 46.1 µM), actives largely listed as cytotoxic; KB-V1 MDR cells viability, CellTiter-Glo, 72 h; note: nearly all actives have a fitted effect of over 60% in size
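KB-V1, DMEM (no phenol red) + 10% FBS; cpd pin-transferred, titration series; 72 h, 37 degrees C; CellTiter-Glo, luminescence. Data normalized, curve-fit.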
Numbers stand for hits; 0 = inactive; ? = inconclusive; - = not tested or not shown; ! = a repeat was not active; [ ] = dose if it differs, or a comment. Shown are actives, neighbours in structure and some others; about 7.9% of the full set was active somewhere. Calls come from the whole dose curve; as a rule, active = well fitted curve in the direction sought with a large enough effect; inconclusive = small, poorly fitted or top-dose-only effect, or another doubt; inactive = no such curve, though single readings can be large; an effect the other way counts as inactive or inconclusive.

SMILES	SW480 rerep	KB-3-1 tox	MCF10A rereplic	HT1080 IDH1KD tx	HT1080NT lethal	KB-V1 cytotox
CC(=O)OCC1=C(C(=O)O)N2C(=O)[C@@H](N)[C@@H]2SC1	0	-	0	-	-	-
[O]=[Sb]([OH])([OH])[c]1ccccc1	-	?	-	-	-	0
COc1cc2c(cc1O)CC[C@@H]1[C@@H]2CC[C@]2(C)[C@@H](O)CC[C@@H]12	3.3µM	1.6µM	?	?	?	5.8µM
NC(=O)CSc1nnc([C@@H](N)Cc2c[nH]c3ccccc23)o1	0	0	0	0	0	0
COc1ccc(CN2Cc3cnnn3-c3ccccc3C2C#N)cc1 (stereo unspecified)	?	0	3.26µM	6.51µM	8.2µM	?
CC(C)CC(NC(=O)CCCNC(=O)CCC(=O)OC1O[C@H]2OC3(C)CC[C@H]4[C@H](C)CCC(C1C)C24OO3)C(=O)O (stereo partly specified)	8.2µM	7.31µM	0	18.4µM	23.1µM	?
CC1C(OC(=O)CCC(=O)NC(C)(C)CO)O[C@H]2OC3(C)CC[C@H]4[C@H](C)CCC1C24OO3 (stereo partly specified)	?	10.3µM	0	10.3µM	?	13µM
COc1ccc(/C=C2\Oc3cc(OC(=O)N4CCOCC4)ccc3C2=O)c(OC)c1	?	0	0	0	0	0
Cc1onc(-c2ccccc2)c1C(=O)N[C@@H]1C(=O)N2C1SC(C)(C)[C@@H]2C(=O)O (stereo partly specified)	?	0	0	0	0	0
Cc1cccc(OC(C)C(=O)NCC2(N(C)C)CCCCC2)c1C (stereo unspecified)	-	0	-	-	-	0
CCC(=O)Nc1ccc(C(=O)NNC(=O)c2cc([N+](=O)[O-])cc([N+](=O)[O-])c2)cc1	0	0	0	0	0	0
COc1ccc(OC)c(N=Cc2c(O)n(Cc3ccccc3)c(=S)[nH]c2=O)c1	29µM	0	?	0	0	0
COc1ccc(/C=N/N=C(/N)N[N+](=O)[O-])c(OC)c1	0	1.46µM	?	0	0	1.03µM
CCCCn1nnnc1C(c1cccc2ccccc12)N1CCC2(CC1)C(=O)NCN2c1ccccc1 (stereo unspecified)	-	?	-	?	?	21µM
COC(=O)C1=C(c2ccc(-c3ccccc3)c(F)c2)C[C@@H]2CC[C@H]1N2C(=O)NCc1ccco1	0	?	21µM	0	0	0
CCOC(=O)c1cnc(N2CC2)nc1N	?	?	?	0	0	5.8µM
CC(=O)OC12COC1CC(O)C1(C)C(=O)C(O)C3=C(C)C(O)CC(O)(C(OC(=O)c4ccccc4)C21)C3(C)C (stereo unspecified)	8.2µM	0.52µM	0.82µM	?	?	0
CC(C)(C)NS(=O)(=O)c1ccc(OCC(=O)N2CCN(Cc3ccccc3)CC2)cc1	0	0	0	0	0	?
CCC1C(c2cc(OC)c(OC)c(OC)c2)c2cc3c(cc2OC1N1CCCC1)OCO3 (stereo unspecified)	8.2µM	4.1µM	4.1µM	?	?	5.2µM
COP(C)(=O)c1c(C)nn(-c2ccccc2)c1C (stereo unspecified)	0	0	?	0	0	0
CN1C(=S)CN=C(c2ccccc2)c2cc(Cl)ccc21	0	-	0	-	-	-
CCC(C)NC(=O)c1c(N)n(CC2CCCO2)c2nc3ccccc3nc12 (stereo unspecified)	18.4µM	0	?	0	0	?
CCCCCC(=O)N[C@@H](c1ccccc1)[C@@H](O)C(=O)O[C@H]1C[C@@]2(O)[C@@H](OC(=O)c3ccccc3)C3[C@](C)(C(=O)[C@H](O)C(=C1C)C2(C)C)[C@@H](OC1OCC(O)C(O)C1O)C[C@H]1OC[C@@]31OC(C)=O (stereo partly specified)	3.7µM	0.21µM	?	1.8µM	2.6µM	0
N/C(=N\N=C/c1ccc(-c2ccc(O)c(C(=O)O)c2)o1)N[N+](=O)[O-]	0	0	0	0	0	?
Cc1ccc(Cl)c(O)c1	0	-	0	-	-	-
SMILES	SW480 rerep	KB-3-1 tox	MCF10A rereplic	HT1080 IDH1KD tx	HT1080NT lethal	KB-V1 cytotox
CCC(CC)N1CCN(Cc2nc3ccccc3c(=O)n2-c2ccc(F)cc2)CC1	0	0	0.58µM	0	0	?
COc1ccccc1N1CCN(Cc2c[nH]c3ccccc23)CC1	0	0	0	?	?	?
CN(C)C(=O)Oc1ccc(OCc2nc3ccccc3[nH]2)cc1	0	?	0	6.5µM	7.3µM	12µM
COC(=O)[C@@]12CCCCN1[C@H](c1ccc(-c3ccc(Cl)c(Cl)c3)c(OC)c1)[C@H]1C(=O)N(C)C(=O)[C@H]12	0	0	0	0	0	0
Cc1nn(-c2nc3ccccc3s2)c(C)c1Oc1ccccc1O	?	0	?	12.6µM	12.6µM	0
C[C@H]1[C@H](OC(=O)CCC(=O)NCc2ccc(C(=O)O)cc2)O[C@@H]2O[C@@]3(C)CC[C@H]4[C@H](C)CC[C@@H]1C24OO3	?	8.2µM	?	8.2µM	?	14.6µM
CCn1c(=O)oc2cc(NC(=O)CCl)ccc21	?	?	?	5.2µM	8.2µM	?
CC(=O)O[C@H]1CC[C@@]2(C)C(=CC[C@@H]3[C@H]2CC[C@]2(C)C(=O)CC[C@H]32)C1	0	-	?	-	-	-
O=C(CCN1CC2CCC(CC2)C1)c1cccs1	?	0	10µM	?	0	0
Nc1ccc2ccc3cccc[n+]3c2c1	2.9µM	?	0	0	0	0
O=C1C2CCCN2C(c2cccs2)N1c1ccc(Cl)cc1 (stereo unspecified)	0	?	?	0	0	?
COC(=O)C1=C(c2ccc(-c3ccccc3)c(F)c2)C[C@@H]2CC[C@H]1N2C(=O)NCCO	0	?	0	0	0	?
O=c1[nH]c2ccccc2n1C1CCN(C(c2cccs2)c2nnnn2-c2ccc3c(c2)OCCO3)CC1 (stereo unspecified)	-	?	-	3.26µM	?	?
O=c1c2ccccc2nc(CN2CCCCCC2)n1-c1ccc(F)cc1	0	0	0	0	0	0
COc1cc2occc2c2oc(=O)ccc12	?	0	0	0	0	0
COc1ccccc1-n1c(-c2ccccc2F)nc2ccccc2c1=O	0	0	0	0	0	0
Cc1cccc(CN2C(=O)CN=C(c3ccccc3Cl)c3cc(Cl)ccc32)c1	-	0	-	-	-	0
CC1(C)CC(=O)C2=C(C1)OC(N)=C([N+](=O)[O-])C2c1ccc(C#N)s1 (stereo unspecified)	?	?	0	0	0	0
O=C(OCC1OC(n2cnc3c(N(C(=O)c4ccccc4)C(=O)c4ccccc4)ncnc32)C(O)C1F)c1ccccc1 (stereo unspecified)	?	0	0	?	?	0
O=P(O)(O)C(Cl)(Cl)P(=O)(O)O	0	-	0	-	-	-
O=c1[nH]c(CN2CC=C(c3ccccc3)CC2)nc2cc(C(F)(F)F)ccc12	0	0	14.6µM	0	0	?
CC(C)(C)NS(=O)(=O)c1cccc(S(=O)(=O)c2cccc(S(=O)(=O)NC(C)(C)C)c2)c1	?	0	0	?	?	15µM
O=C(Cc1ccccc1)N1CCN(Cc2cccc(Cl)c2)CC1	0	0	0	?	0	0
COc1ccccc1-n1c(/C=C/c2ccccc2)nc2ccccc2c1=O	-	0	-	-	-	0
